Publication PMC5540273 (PLoS ONE, 2017)

Legend:
Conditions in all cases: concentration: 1 μM, replicates: in singlicate; n = 1
[1] = system: MYO3B
[2] = system: T1, NDR1
T1 construct: gene STK38

[3] = system: NDR2
[4] = system: NEK10
[5] = system: NEK11
[6] = system: NEK1
[7] = system: NEK2
[8] = system: NEK3
[9] = system: NEK4
[10] = system: NEK5
[11] = system: NEK6
[12] = system: NEK7
[13] = system: NEK9
[14] = system: T2, NIK
T2 construct: gene MAP3K14

[15] = system: T3, NIM1
T3 construct: gene MGC42105

[16] = system: NLK
[17] = system: T4, OSR1
T4 construct: gene OXSR1

[18] = system: PAK1
[19] = system: PAK2
[20] = system: PAK3
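Also: KINOMEscan kinase panel screen.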

SMILES | %Inh [1] | %Inh [2] | %Inh [3] | %Inh [4] | %Inh [5] | %Inh [6] | %Inh [7] | %Inh [8] | %Inh [9] | %Inh [10] | %Inh [11] | %Inh [12] | %Inh [13] | %Inh [14] | %Inh [15] | %Inh [16] | %Inh [17] | %Inh [18] | %Inh [19] | %Inh [20]
c1ccc(-c2cc(-c3c[nH]nc3-c3ccccn3)ccn2)cc1 [GW576604] | 0% | 17% | 23% | 19% | 3% | 0% | 0% | 2% | 0% | 0% | 0% | 0% | 17% | 24% | 20% | 44% | 0% | 16% | 13% | 16%
O=C(NCCNc1ccnc(Nc2ccc(F)cc2)n1)Nc1ccccc1F [GSK1379880] | 0% | 0% | 0% | 12% | 0% | 0% | 0% | 11% | 15% | 0% | 0% | 0% | 11% | 9% | 14% | 28% | 20% | 2% | 0% | 0%
CN(C(=O)c1ccc(-c2cc(-c3c[nH]nc3-c3ccccn3)ccn2)cc1)C1CCOCC1 [GW810083] | 0% | 3% | 0% | 0% | 9% | 0% | 0% | 16% | 0% | 7% | 6% | 6% | 18% | 29% | 20% | 0% | 0% | 0% | 0% | 0%
O=C(NCCNc1ccnc(Nc2ccc(F)cc2)n1)c1cc2ccccc2s1 [GSK1379874] | 0% | 0% | 0% | 7% | 0% | 0% | 0% | 4% | 0% | 0% | 0% | 0% | 16% | 0% | 33% | 0% | 12% | 6% | 0% | 0%
CCc1nc(-c2cccc(C)c2)c(-c2ccnc(NCc3ccccc3)c2)s1 | 0% | 0% | 0% | 0% | 0% | 7% | 0% | 24% | 0% | 0% | 0% | 0% | 0% | 0% | 0% | 21% | 0% | 30% | 27% | 22%
CN(C1=C(c2ccccc2)C(=O)NC1=O)c1ccccc1 [SB-334860] | 0% | 26% | 24% | 15% | 0% | 8% | 0% | 9% | 0% | 23% | 15% | 0% | 17% | 0% | 34% | 35% | 4% | 0% | 0% | 0%
Cn1cc(-c2ccc3c(c2)CCN3C(=O)Cc2ccccc2Cl)c2c(N)ncnc21 [GSK2608885] | 33% | 21% | 0% | 0% | 0% | 0% | 79% | 0% | 5% | 7% | 3% | 17% | 33% | 8% | 7% | 86% | 10% | 44% | 13% | 28%
CSc1ccc(-c2cc3ncnc(SCC(=O)O)c3s2)cc1 | 1% | 1% | 0% | 26% | 0% | 2% | 0% | 31% | 0% | 0% | 17% | 8% | 0% | 0% | 0% | 26% | 0% | 0% | 0% | 0%
CN1c2ccc(CNc3ccc(F)cc3)cc2-c2c(cnn2C)S1(=O)=O | 0% | 16% | 0% | 0% | 0% | 1% | 0% | 28% | 0% | 0% | 0% | 0% | 0% | 0% | 0% | 0% | 0% | 0% | 14% | 0%
COc1ccc(Nc2ncc(C#N)c(Nc3ccccc3C(N)=O)n2)cc1N1CCN(C)CC1.Cl [GSK1558669] | 0% | 98.8% | 75% | 94.1% | 97.5% | 91.6% | 99.6% | 93.5% | 94.7% | 100% | 99.9% | 97.4% | 98.2% | 96.6% | 99.9% | 71% | 100% | 91.2% | 96.9% | 100%
Cc1ccc(NC(=O)c2ccnc(N3CCN(C)CC3)c2)cc1-c1ccc(C(=O)NCC2CC2)cc1 [GW775604] | 22% | 27% | 0% | 0% | 0% | 20% | 0% | 20% | 0% | 0% | 0% | 0% | 0% | 4% | 0% | 0% | 0% | 9% | 37% | 0%
COc1ccc(COc2cc(-n3cnc4ccccc43)sc2C(N)=O)cc1 [GSK1024304] | 0% | 6% | 0% | 19% | 0% | 0% | 0% | 0% | 0% | 7% | 0% | 0% | 5% | 10% | 28% | 0% | 14% | 1% | 4% | 1%
Nc1nccc(-c2c(-c3ccc(F)cc3)ncn2C2CCN(CC(F)(F)F)CC2)n1 [SB-236560] | 0% | 38% | 0% | 42% | 0% | 0% | 0% | 24% | 0% | 16% | 0% | 0% | 20% | 13% | 50% | 60% | 0% | 0% | 0% | 100%
O=C(Nc1cccc(-c2nn3ncccc3c2-c2ccnc(Nc3cccc(C(F)(F)F)c3)n2)c1)c1c(F)cccc1F [GSK299495] | 4% | 0% | 0% | 17% | 19% | 0% | 0% | 11% | 0% | 13% | 0% | 0% | 0% | 0% | 25% | 70% | 23% | 0% | 0% | 10%
O=c1cc(N2CCOCC2)nc2n(Cc3cccc4ccccc34)ccn12 [GSK2333389] | 0% | 0% | 0% | 0% | 0% | 0% | 6% | 0% | 6% | 0% | 0% | 13% | 14% | 0% | 8% | 0% | 5% | 13% | 3% | 10%
CCc1ccnc(/C=C/c2n[nH]c3cc(Sc4ccccc4C(=O)NC)ccc23)c1 | 0% | 7% | 0% | 4% | 0% | 0% | 0% | 1% | 0% | 0% | 0% | 0% | 0% | 0% | 0% | 0% | 0% | 0% | 0% | 0%
